In PubChem BioAssay AID1159580 (chemical genetic matrix, 2015):
Hit rate of the full screen: of about 5,500 compounds, about 2,000 (36%) were called active. About 18% were inconclusive and are not listed. No stated cut-off is given here; in the data, active means normalized growth mostly below about 0.91 (no sharp cut-off); inconclusive means no clear call, values can overlap the other calls; inactive means mostly above about 0.92. Some of the results follow.

Assay: chemical genetic growth profiling, strain panel (AID 1159580);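 further: tested at 20 µM; growth read once vehicle control cultures reached saturation at 30 °C; 1 = growth at the plate median or of vehicle wells; lower values mean less growth of the strain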
Details: S. cerevisiae deletion strains, growth OD

Measured: normalized growth

CC(=O)NC(C(=O)O)C(C)(C)SN=O (centres undefined)
inactive: locus YAL013W, strain DEP1, hits give low values 1.02 | locus YAL021C, strain ccr4, hits give low values 1.01 | locus YAL026C, strain drs2, hits give low values 0.992 | locus YAL030W, strain snc1, hits give low values 0.991 | locus YBL061C, strain skt5, hits give low values 0.984 | locus YBR009C, strain hhf1, hits give low values 1 | locus YBR021W, strain FUR4, hits give low values 0.977 | locus YBR023C, strain chs3, hits give low values 0.994 | locus YBR171W, strain sec66, hits give low values 0.993 | locus YBR229C, strain ROT2, hits give low values 1.01 | locus YBR231C, strain swc5, hits give low values 0.996 | locus YBR279W, strain paf1, hits give low values 0.986 | locus YCL011C, strain gbp2, hits give low values 0.996 | locus YCL016C, strain dcc1, hits give low values 0.985 | locus YCL029C, strain bik1, hits give low values 0.981 | locus YCL061C, strain MRC1, hits give low values 0.999 | locus YCL069W, strain vba3, hits give low values 0.991 | locus YCR088W, strain abp1, hits give low values 0.983 | locus YDL005C, strain med2, hits give low values 0.977 | locus YDL035C, strain GPR1, hits give low values 1 | locus YDL040C, strain nat1, hits give low values 0.996 | locus YDL074C, strain BRE1, hits give low values 1.06 | locus YDL101C, strain DUN1, hits give low values 1 | locus YDL134C, strain PPH21, hits give low values 1.01 | locus YDL185W, strain tfp1, hits give low values 0.98 | locus YDL192W, strain arf1, hits give low values 0.999 | locus YDR001C, strain nth1, hits give low values 0.984 | locus YDR069C, strain doa4, hits give low values 0.984 | locus YDR101C, strain arx1, hits give low values 1 | locus YDR137W, strain rgp1, hits give low values 1.04 | locus YDR150W, strain NUM1, hits give low values 0.978 | locus YDR159W, strain sac3, hits give low values 0.997 | locus YDR162C, strain NBP2, hits give low values 1.03 | locus YDR195W, strain ref2 0.949 | locus YDR297W, strain sur2, hits give low values 0.98 | locus YDR318W, strain mcm21, hits give low values 1 | locus YDR334W, strain swr1, hits give low values 0.976 | locus YDR335W, strain msn5, hits give low values 0.982 | locus YDR388W, hits give low values 1 | locus YDR392W, strain spt3, hits give low values 0.98 | locus YDR502C, strain sam2, hits give low values 1 | locus YEL003W, strain gim4, hits give low values 0.988 | locus YEL037C, strain rad23, hits give low values 0.984 | locus YEL061C, strain CIN8 (second series), hits give low values 0.989 | locus YEL061C, strain CIN8, hits give low values 1 | locus YER015W, strain faa2, hits give low values 0.996 | locus YER016W, strain bim1, hits give low values 0.991 | locus YER110C, hits give low values 0.984 | locus YER111C, strain swi4, hits give low values 0.981 | locus YER155C, strain BEM2 (second series), hits give low values 0.989 | locus YER155C, strain BEM2, hits give low values 1 | locus YER167W, strain BCK2, hits give low values 0.995 | locus YFR010W, strain ubp6, hits give low values 0.976 | locus YGL078C, strain dbp3, hits give low values 0.99 | locus YGL086W, strain mad1, hits give low values 0.988 | locus YGL167C, strain pmr1, hits give low values 0.99 | locus YGL173C, strain kem1, hits give low values 0.995 | locus YGL227W, strain vid30, hits give low values 0.992 | locus YGL240W, strain doc1, hits give low values 0.989 | locus YGL248W, strain PDE1, hits give low values 1.01 | locus YGL253W, strain hxk2, hits give low values 0.983 | locus YGR078C, strain PAC10, hits give low values 1.02 | locus YGR135W, strain pre9, hits give low values 1 | locus YGR229C, strain SMI1, hits give low values 1.05 | locus YGR252W, strain gcn5, hits give low values 1.01 | locus YHR013C, strain ard1, hits give low values 0.972 | locus YHR027C, strain rpn1, hits give low values 1.01 | locus YHR030C, strain SLT2, hits give low values 1 | locus YHR079C, strain IRE1 (second series), hits give low values 0.999 | locus YHR094C, strain hxt1, hits give low values 0.98 | locus YHR129C, strain ARP1, hits give low values 0.998 | locus YHR142W, strain chs7, hits give low values 0.978 | locus YHR200W, strain rpn10, hits give low values 0.992 | locus YIL066C, strain RNR3, hits give low values 1.01 | locus YIL073C, strain SPO22, hits give low values 0.913 | locus YIL125W, strain kgd1, hits give low values 0.99 | locus YIR030C, strain dcg1, hits give low values 1 | locus YJL092W, strain hpr5, hits give low values 0.983 | locus YJL095W, strain BCK1 (second series), hits give low values 0.989 | locus YJL095W, strain BCK1, hits give low values 1.07 | locus YJL115W, strain asf1, hits give low values 0.986 | locus YJL129C, strain trk1, hits give low values 0.995 | locus YJL134W, strain LCB3, hits give low values 1 | locus YJL154C, strain vps35, hits give low values 0.975 | locus YJL164C, strain tpk1, hits give low values 1 | locus YJL166W, strain qcr8, hits give low values 0.996 | locus YJL168C, strain set2, hits give low values 1.01 | locus YJL187C, strain SWE1 (second series), hits give low values 1 | locus YJL187C, strain SWE1, hits give low values 0.989
